Among all 53,000 sequences or so, about 3,700 (7%) were called active. Many of the other results were omitted from the sample, so actives are more common in it than they were. A number with no mark means an inactive call.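 Rule for the calls: active = gene knockdowns whose robust z-score for IL-1 alpha signal is at least 2 or at most -2, so actives lie on both sides; inactive = the rest.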

The source of these data is PubChem BioAssay AID1508600 (Functional Genomics Laboratory (NCATS/FGL), 2020).

This experiment can be described thus: Components of the Cytosolic LPS Sensing Pathway: Gene Identification via Genome-wide siRNA Screen.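 Note: robust z of the log signal after scaling to non-targeting control siRNA wells of the plate.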 The note with it: RAW264.7 macrophages, IL-1a HTRF, actives lie on both sides, screened at 100 nM (by protocol), cells primed 5 h with Pam3CSK4 first. An outline of the steps: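 Mouse macrophage line RAW264.7 is transfected with siRNA (100 nM final), grown 48h, primed with TLR ligand Pam3CSK4 5 h and given intracellular LipidA 24 h. IL-1a in supernatant is read by HTRF and viability by luminescence.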
GCUCGGUUAAGAGCCCAUGTT against Pabpn1l: the z-score was -2.11 (active).

On to GGAAGAAGCAAAGAACUAUTT against Spg20, for which the z-score is 0.552.

For GGAGGUGAACAGAUCUCACTT against Fubp1, the z-score was 0.391.

As for GGACAAAUCUUUGUUUAGCTT against Plscr3, the z-score was -0.0965.

Consider GGCGAAGGAGAAGAAUUAATT against Rhox5, for which the z-score is 0.352.

Consider GGUAAAGCAGUACCUUUCUTT against Mitf, for which the z-score was 2.53 (active).

Consider CGCGUUUCGUGUUUCAAAATT against Mus81, for which the z-score is -0.464.

Consider GGAGUCCUUUAAGAUUAUATT against Pex13, for which the z-score is 1.3.

GGAGUUAGAUGCCCUCAAGTT against Trappc6a: the z-score was -0.796.

For GGCGGCCUAUAUGAGGUUCTT against Cftr, the z-score is 0.548.

In the case of GGAAAUGCCAUAGUCCUAUTT against Mrgprb5, the z-score was -2.54 (active).

For the sequence GGCAGAAACUAAGAAUGAATT against Mx1, the z-score is -0.292.

With GCGAUGAUGAAAGCUCAGUTT against Atad1, the z-score is -2.36 (active).

For GCUUUAUUGACACGACCCGTT against Rbm19, the z-score is 0.184.

As for GGAUGAAGAACUCAGAGUGTT against Slc66a2, the z-score was -1.24.

As for GGACAGAUCUUUGAAGCAGTT against Vps18, the z-score is -1.7.

With GGUAUAGUUAAAGUGAGAGTT against Sp8, the z-score was -0.883.

Turning to GGAGAUUGAACAGUCAAACTT against Pex5, the z-score is 3.01 (active).

For the sequence GGCCAAGAAAAAAGAAAGATT against Slc22a2, the z-score was 0.126.

Consider GGCUCGGACCAAAAAAAUUTT against Msantd3, for which the z-score is -1.33.

Turning to GGUGCCCAUAAUAGCCAUCTT against Polr2c, the z-score is -1.02.

Take CCAGACUACGGUGCUAAGATT against Defb21: the z-score was 2.49 (active).

As to GGGUAGAAAAGUGCAAUUUTT against Has2, the z-score was 0.0317.

On to GGAGAUAAUCCUUGUCACGTT against Whamm, for which the z-score is 0.592.

CCACUGUCCCUAAGGUACUTT against Olfr161: the z-score is -0.292.

Consider GGCGGUGAUCCAGGGUUUATT against Klc2, for which the z-score was 2.62 (active).

For CCUUAUAACUCUUACGUUUTT against Naa50, the z-score is -0.169.

With CCUACCCUAACCAUUACACTT against Enpp5, the z-score is -0.267.

Consider GGGAAGACAAGAACAACUUTT against Pitrm1, for which the z-score was 0.756.

As to GGUAGAGGUGGAAUGUAGCTT against Qprt, the z-score is 1.36.

Turning to GGUGUAACUCCUUCAUUGATT against Ripor2, the z-score is -3.12 (active).

Turning to GGAUAGCUUGAUCAAUCUUTT against Cisd2, the z-score is -0.13.

Consider GGAGGGACUUACCACAAGGTT against Timeless, for which the z-score was 0.282.

For the sequence GCCUCAUCCCUAUAGUCCUTT against Spaca9, the z-score is -0.257.

On to CCACCUUAACUGUUGCUUUTT against Mmp2, for which the z-score was 0.691.

As to GGACUUCAACUUGAUGGAGTT against Add2, the z-score was 2.02 (active).

Regarding GGACAAGGAUAGUAGUAAGTT against Parp1, the z-score was -0.122.

As for CCAAACCUAUUCUGAGAUGTT against Klrg2, the z-score is -0.0403.

For GGUAUCAAGGCUCUGGUGUTT against Ifnlr1, the z-score was -0.602.

With GCACGUCAGAAUCUCCAGATT against Pln, the z-score was -0.669.

Take CCUCAUGCAGUUAAAUAUGTT against Kera: the z-score is -1.56.

For GGUUCCUUAAACAUUCAGATT against Tspan31, the z-score was 2.28 (active).

Consider GGUAACUUCCCAGGAGGGATT against Bcl9, for which the z-score was 0.549.

With CCCGUAACCAUUUACUGGUTT against Tyro3, the z-score was 0.85.

For the sequence GGCACUCAGCAAGAUUGUATT against Nr2c2ap, the z-score was -0.28.

Regarding GGAAAAAUUAGACCGUGAGTT against Pcdhb4, the z-score was -0.299.

For GCAGCAGUGCUUACUUAACTT against Ccdc25, the z-score was 0.212.

With GGUGCCAUUCAUCUUUCAATT against Tmprss3, the z-score is 1.85.

Regarding CCAUGUCAAUAUAGCUGUCTT against Igfbpl1, the z-score is 2.25 (active).

As to CGAAGCACAUAUCUUUGAUTT against Zfp41, the z-score is 0.444.

In the case of GGAAAUCCUCAGACAAAUGTT against Pdc, the z-score was 0.93.

Turning to CCGACCCAAUUAAUGAUCATT against Tlcd2, the z-score was -1.12.

Regarding GCUUGUCUCACACAGCUCUTT against Olfr401, the z-score was -3.11 (active).

With GGAGGAAGAAGAGAUACCUTT against Foxh1, the z-score is -0.96.

GCUGUGUUAGAAAGCAGGCTT against 4931406H21Rik: the z-score is 0.927.

On to CCAAUUGCUAAUCCUUUGUTT against Pin1, for which the z-score is 1.52.

As to CCGAAAUCCUACAUAUAUGTT against B430209F14Rik, the z-score is -0.306.

For the sequence CCAGGACUUACUCAGUAAUTT against Setd6, the z-score was -0.72.

Consider GGCUCCUGGUUCUACAUCCTT against Itpr2, for which the z-score was -2.54 (active).

Regarding CGGCGUGUUUAUUUGCUAUTT against Rab27a, the z-score was -1.38.

Regarding UCAUCGCAACCAUCCACAGTT against Olfr530, the z-score is 0.464.

With GGCGGCUGAAAGUUUUGCATT against Pklr, the z-score was 0.94.

As to GGUUCCUCAAGAUCAUCAUTT against P2ry13, the z-score is 0.051.

As for GCUUCUAACUCUGUGAGGGTT against Defb29, the z-score was -2.8 (active).

For the sequence CCCACAGUACAUUCUAAAATT against Arsb, the z-score is 0.776.

In the case of GCAGACUCUUCCAAGUAAUTT against Lrrc28, the z-score was 0.529.

For the sequence GGCCCUAGAAAUAAUCUGCTT against Anks4b, the z-score is 0.0338.

Consider GGUUUGUCAGGUUCUAAAATT against Atf1, for which the z-score is 2.34 (active).

For CCACUCCCAUAAGGGCUAUTT against Smo, the z-score is -0.144.

Turning to GGACUCUGUAGUUGAAGAUTT against Pogz, the z-score was -0.882.
